For 97 compounds, inhibition results are on record in PubChem BioAssay AID1445 (SRMLSC, 2008).

Among all 220,000 compounds or so, about 910 (0.41%) were called active. The entries come from a sample that favours actives as a whole. Potency and affinity values are given separately. Values without a mark were called inactive.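 How the source made its calls: active means primary inhibition above the hit cutoff, then over 50% inhibition at one or more dose response concentrations (cut at about 23% in these data, passing the limit was not always enough); inconclusive means conflicting primary data, or primary hits not chosen for dose response; inactive means low primary inhibition, or under 50% at every dose.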

In the experiment the target is Aminopeptidase N (Plasmodium falciparum (isolate 3D7)) (UniProt O96935). Briefly: P. falciparum M1AAP inhibitors, biochemical, fluorogenic H-Leu-NHMec substrate, 1536-well (AID 1445).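 Further: plate controls were DMSO full reaction for no effect and no enzyme background for full effect.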 Particulars: recombinant M1AAP, H-Leu-NHMec fluorogenic kinetic assay; at 30 µM, active compounds read high unless noted.
Aminopeptidase N (Plasmodium falciparum (isolate 3D7)), sequence (O96935 whole entry, looked up): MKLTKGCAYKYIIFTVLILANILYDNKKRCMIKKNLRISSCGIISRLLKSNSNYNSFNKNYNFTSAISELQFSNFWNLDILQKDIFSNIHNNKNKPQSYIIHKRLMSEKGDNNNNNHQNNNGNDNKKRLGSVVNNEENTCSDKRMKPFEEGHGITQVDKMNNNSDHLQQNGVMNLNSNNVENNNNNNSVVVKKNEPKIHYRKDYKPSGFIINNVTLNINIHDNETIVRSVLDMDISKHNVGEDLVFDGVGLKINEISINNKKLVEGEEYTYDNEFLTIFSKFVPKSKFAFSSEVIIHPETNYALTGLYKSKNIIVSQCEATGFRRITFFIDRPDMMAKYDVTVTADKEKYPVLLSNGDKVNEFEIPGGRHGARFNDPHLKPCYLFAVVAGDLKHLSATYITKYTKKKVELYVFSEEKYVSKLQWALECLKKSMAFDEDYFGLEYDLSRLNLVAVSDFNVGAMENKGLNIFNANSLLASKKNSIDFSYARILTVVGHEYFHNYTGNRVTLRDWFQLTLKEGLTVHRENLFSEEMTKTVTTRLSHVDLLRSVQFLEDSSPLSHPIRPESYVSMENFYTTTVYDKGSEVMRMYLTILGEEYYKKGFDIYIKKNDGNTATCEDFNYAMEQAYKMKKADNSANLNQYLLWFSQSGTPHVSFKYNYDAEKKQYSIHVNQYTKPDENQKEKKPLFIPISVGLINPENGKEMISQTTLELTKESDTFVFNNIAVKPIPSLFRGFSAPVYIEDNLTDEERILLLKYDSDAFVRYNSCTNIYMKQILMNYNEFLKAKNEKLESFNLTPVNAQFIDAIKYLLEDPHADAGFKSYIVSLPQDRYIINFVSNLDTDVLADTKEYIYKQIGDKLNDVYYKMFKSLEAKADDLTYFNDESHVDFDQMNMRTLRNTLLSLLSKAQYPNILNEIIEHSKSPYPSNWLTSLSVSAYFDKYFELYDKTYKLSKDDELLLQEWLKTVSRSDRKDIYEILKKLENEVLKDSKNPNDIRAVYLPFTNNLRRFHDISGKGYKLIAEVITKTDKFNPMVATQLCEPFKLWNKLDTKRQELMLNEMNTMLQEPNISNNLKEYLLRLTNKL
Regarding `CN1C(=O)/C(=C/c2coc3ccc(O)cc3c2=O)SC1=S`, the inhibition is -2.96%. `CCCOC(=O)c1c(-c2ccc(C)cc2C)csc1NC(=O)C1C2CCC(O2)C1C(=O)O` (configuration not stated): the inhibition is -4.77%. With `Cc1nc2c(c(=O)c3ccccc3n2C)c(=O)n1C1CCCCCC1`, the inhibition was -1.82%.

As to `CC(C)(C)C(=O)Nc1ccc(S(=O)(=O)Nc2ccccn2)cc1`, the inhibition was 4.68%.

On to `O=C(NCc1cccs1)C(Cc1ccccc1)NS(=O)(=O)c1cccs1` (configuration not stated), for which the inhibition is 13.3%.

In the case of `C=C1c2ccccc2NC(=O)N1c1ccc(C)cc1`, the inhibition was -1.9%. Turning to `O=[N+]([O-])c1ccc(-c2ccc(/C=N/c3c(-c4ccco4)nc4ccccn34)o2)c(Cl)c1`, the inhibition is 8.98%.

Turning to `COc1ccc2cc1Oc1ccc(cc1)C[C@H]1c3cc(c(OC)cc3CCN1C)Oc1c(OC)c(OC)cc3c1[C@H](C2)N(C)CC3`, the inhibition was 0.59%.

With `O=c1cc(-c2ccccc2)c2cc(Cl)c(O)c(CN3CCOCC3)c2o1`, the inhibition is 5.98%. As for `O=C(O)C1C2C=CC(C2)C1C(=O)NCc1ccccn1` (configuration not stated), the inhibition is -0.69%. Regarding `Cc1cc(C)c(S(=O)(=O)N2CCN(C)CC2)c(C)c1`, the inhibition was 4.18%. On to `COc1nc(N=C(N)N)nc2ccc(C)cc12`, for which the inhibition is 20.7%.

With `Cc1c(CCC(=O)O)c(=O)oc2cc3oc4c(c3cc12)CCCC4`, the inhibition was 8.26%.

Consider `O=c1c2ccccc2nc(-c2cccc(Cl)c2)n1O`, for which the inhibition was 26.1% (active).

With `Cc1ccc(OCC(=O)Nc2ccccc2-c2ccccc2NC(=O)COc2ccc(C)cc2)cc1`, the inhibition was 3.53%.

Turning to `Cc1c(C(=O)OC2CCCC2)[nH]c2c1C(=O)CC(c1ccco1)C2` (configuration not stated), the inhibition was 25.6% (active). Take `CCc1nnc(SCC(=O)N2CCCc3ccccc32)nc1CC`: the inhibition was 0.48%. Turning to `O=C(O)C(CO)N=Cc1c(O)c2ccccc2oc1=O` (configuration not stated), the inhibition was 20.4%. Consider `O=C(Cc1ccc(Br)cc1)N/N=C/c1ccc(-c2cccc(C(=O)O)c2)o1`, for which the inhibition is 14.3%. With `CCOC(=O)C1CCCN(C(=O)c2cc(-c3ccc(F)cc3)nc3ccccc23)C1` (configuration not stated), the inhibition was 0.66%. Take `CCn1c(CCNC(=O)c2ccc(Cl)c(Cl)c2)nnc1SCCOc1ccc(OC)cc1`: the inhibition was 1.21%. As to `NS(=O)(=O)c1ccc(-c2ccc(/C=N/NC(=O)c3ccc([N+](=O)[O-])cc3)o2)cc1`, the inhibition is 2.02%. `COc1ccc(/C=C/C(=O)NCCSCc2ccco2)cc1`: the inhibition was 8.04%. For the compound `CCCCc1cc(=O)oc2cc(O)ccc12`, the inhibition was 31.7%. As for `O=C(C1CCC1)N1CCN(Cc2ccccc2)CC1`, the inhibition is 7.01%. The same measure for `O=C(Cc1c[nH]c2ccccc12)N/N=C/c1ccccc1O`: 20.7%. The same measure for `CN(C)c1ccc(CNn2cnnc2SCc2ccccc2F)cc1`: 3.42%; for `Cc1ccccc1NC(=O)CN1C(=O)S/C(=C\c2ccc(-c3cccc(C(=O)O)c3C)o2)C1=O`: -2.06%. As to `COc1cc(/C=N/n2cnnc2)ccc1OS(=O)(=O)c1ccccc1[N+](=O)[O-]`, the inhibition was -1.85%. Consider `CCc1nnc(NC(=O)C2CCCN(c3nc(C)cc(C)n3)C2)s1` (configuration not stated), for which the inhibition was 3.57%.

`COc1cccc(C2c3c(oc4ccccc4c3=O)C(=O)N2CCCN2CCOCC2)c1` (configuration not stated): the inhibition is 7.18%. The same measure for `O=C(CCCCn1c(=O)[nH]c2ccsc2c1=O)NCC1CCCO1` (configuration not stated): -2.47%; for `Cc1ccc2[nH]c(=O)c(CN(CC3COCCO3)C(=O)Nc3ccccc3C)cc2c1` (configuration not stated): 13.8%. In the case of `CS(=O)(=O)N1CCC(C(=O)Nc2ccc(F)cc2F)CC1`, the inhibition is -3.46%.

For `O=C(O)c1cccc(-n2cccc2/C=C2\SC(=O)N(Cc3ccccc3F)C2=O)c1`, the inhibition was 15.3%. Take `O=C(CCC1CCCN(C(=O)c2ccncc2)C1)NCc1ccc(F)c(F)c1` (configuration not stated): the inhibition is 1.64%. With `CCCC1=[N+](CC(=O)c2ccccc2)CCn2c(C)ccc21`, the inhibition was 8.08%. With `COc1ccc(C(=O)N2CCC(n3c(C)nc4cc(F)ccc43)CC2)cc1`, the inhibition was -1.13%. The same measure for `COc1cc(OC)c(NC(C)C(=O)N2CCCC2)cc1Cl` (configuration not stated): 11.4%. Consider `C=C1CCN([C@@H](C)C(=O)NCc2ccc(OC)cc2)S(=O)(=O)c2ccccc21`, for which the inhibition is 6.29%. The same measure for `Cc1nn(C(=O)N2CCCCC2)c(C)c1CN1C(=O)c2ccccc2C1=O`: -0.2%; for `COc1ccc(C2CC(=O)NC3=C2C(=O)CCC3)cc1Cl` (configuration not stated): -1.4%. For `CCOC(=O)Cc1cc(=O)n2[nH]c(C(C)(C)C)cc2n1`, the inhibition was 4.13%.

As to `CCC(=O)NCc1cc(-c2nn(C)c(=O)c3ccccc23)ccc1C`, the inhibition is 3.73%. Consider `Cc1ccc(-c2cn3cccnc3n2)cc1NC(=O)c1c(-c2ccccc2Cl)noc1C`, for which the inhibition was 9.6%. As for `Cn1c(SCC(=O)N2CCOCC2)nnc1-c1ccc(NC(=O)c2ccccc2F)cc1`, the inhibition was 3.9%. For the compound `N#CC1=C(N)C2=C(N3CCCCC3)CCCC2C1(C#N)C#N` (configuration not stated), the inhibition was 27.6% (active). In the case of `COCCn1c(SCC#N)nnc1-c1ccc2c(c1)OCO2`, the inhibition was -1.51%. Regarding `COCc1cc(C)n(CC(=O)OC)c(=O)c1C#N`, the inhibition was 6.13%. Consider `CC(C)(C)NC(=O)Cn1c(SCC(N)=O)nc2ccccc21`, for which the inhibition is 2.96%.

On to `O=C1CC(SC(=Nc2ccccc2)Nc2ccccc2)C(=O)N1c1ccc(Cl)c(Cl)c1` (configuration not stated), for which the inhibition was -2.66%. As to `CCOc1ccccc1C(=O)Nc1nnc(SCC(=O)N2CCOCC2)s1`, the inhibition was 2.46%.

Take `CCCCCCCCCc1nc2sc3c(c2c(=O)n1NC(=O)c1ccccc1[N+](=O)[O-])CC(C)(C)OC3`: the inhibition was -2.36%. As for `Nc1nc(NC(=O)c2ccccc2Cl)nn1-c1ccccc1`, the inhibition is -0.99%. For the compound `COc1ccccc1N1CCN(C(=O)CSc2ccccc2)CC1`, the inhibition is -1.68%. Take `Cc1cnc(NC(=O)CSc2nnc(-c3ccncc3)n2C2CCCCC2)s1`: the inhibition is 4.18%. As for `CCCCn1c(NC(=O)c2ccccc2)c(C#N)c2nc3ccccc3nc21`, the inhibition was 2.47%. Take `Cc1nc(CC(=O)Nc2nc(C(C)(C)C)cs2)cs1`: the inhibition was 13.3%. Consider `O=C(Nn1cc(C(=O)Nc2ccc(F)cc2F)c2ccccc2c1=O)c1cnccn1`, for which the inhibition is 5.45%.

On to `Cc1c(Cl)cccc1NC(=S)NCCc1ccccn1`, for which the inhibition is 20.7%.

As to `CN1CCc2c(sc3c2C(=O)NC(c2cccs2)N3)C1` (configuration not stated), the inhibition was 11.5%. The same measure for `CCOC(=O)C1=C(O)C(=O)N(c2ccc(S(N)(=O)=O)cc2)C1c1ccc(Br)cc1` (configuration not stated): 0.8%. Turning to `CN(C)Cc1c(O)ccc2c(-c3ccccc3)cc(=O)oc12`, the inhibition is 7.13%. For the compound `CCC(=O)Nc1ccc(-c2nc3ccccc3c(=O)o2)cc1`, the inhibition was 2.53%. `CCCC[C@@H]1CNC(=S)N1CCCc1cc(OC)c(OC)c(OC)c1`: the inhibition is 2.36%. The same measure for `Cc1ccc(-n2c(N)c(C(=O)N3CCOCC3)sc2=S)cc1`: -1.83%; for `Cc1nnc(SCC(=O)N2CCN(C(=O)c3ccco3)CC2)n1-c1ccccc1`: -1.57%. In the case of `O=C(O)CC/C(=N\Nc1ccc([N+](=O)[O-])cc1)c1ccccc1`, the inhibition was 7.87%. The same measure for `Cc1ccc(S(=O)(=O)Nc2ccc3oc(=O)sc3c2)c(C)c1`: 21.7%; for `CCn1c(O)c(N=NC(=O)C(O)c2ccccc2)c2ccccc21` (configuration not stated): 5.57%. `O=c1c2ccccc2nc(COc2ccccc2)n1/N=C/c1ccc(O)c(O)c1`: the inhibition is 14.6%. In the case of `O=C(NCCCc1ccccc1)c1ccncc1`, the inhibition is -1.01%. In the case of `Cc1cccc(NC(=O)CN2C(=O)COc3ccc(Cl)cc32)c1C`, the inhibition was 0.78%. Turning to `CCNS(=O)(=O)c1ccc(CCC(=O)Nc2ccccc2)cc1`, the inhibition was 3.88%. Turning to `Cc1ccc(Nc2cc(-n3nc(C)cc3C)ncn2)cc1`, the inhibition was 26.7% (active).

On to `Cc1cc(C)c(C#N)c(SCC(=O)c2cccs2)n1`, for which the inhibition is 2.39%. For the compound `CCN(CC(=O)Nc1ccccc1OC)C(=O)COc1ccc2ccccc2c1`, the inhibition is 5.71%. Turning to `COCCNc1oc(-c2ccc(C)cc2)nc1C#N`, the inhibition is 19.1%. Turning to `O=C(Nc1ccccc1C(=O)NC(Cc1c[nH]c2ccccc12)C(=O)O)c1ccco1` (configuration not stated), the inhibition is 7.54%.

With `NC(=O)c1cc2c3ccccc3ccn2c1-c1ccccc1`, the inhibition is 0.96%. In the case of `CCOC(=O)C1=C(C)N=c2s/c(=C3\C(=O)Nc4ccccc43)c(=O)n2C1c1ccc2c(c1)OCO2` (configuration not stated), the inhibition is 8.57%.

For the compound `COc1ccc(/C=N/NC(=O)CC(=O)N/N=C/c2ccc(OC)cc2)cc1`, the inhibition was 5.03%. On to `CC1(C)Nc2ccccc2C(=O)N1NS(=O)(=O)c1ccccc1`, for which the inhibition is 2.35%.

With `Cc1sc(NC(=O)CSc2nnc(-c3ccc(F)cc3)o2)c(C#N)c1C`, the inhibition was 16%. `Cc1cc(SCC(=O)N/N=C/c2ccc(O)c(O)c2O)c(C)cc1Br`: the inhibition was 39%.

As for `CCOC(=O)C1(C(F)(F)F)N=C(C(F)(F)F)Nc2cc(C)c(C)cc21` (configuration not stated), the inhibition is 1.48%. The same measure for `O=C(NCc1ccco1)c1cccc(F)c1`: 4.04%. Turning to `CC1(C)CC(=O)C(C=NCCc2ccc(S(N)(=O)=O)cc2)=C(O)C1`, the inhibition is 12%. Regarding `Cc1ccc(S(=O)(=O)/N=C2/C=C(Sc3ncn[nH]3)C(=O)c3ccccc32)cc1`, the inhibition is 14.9%. The same measure for `N=c1c2c3c(sc2nc2n1CCC2)CCCC3`: 7.32%; for `COc1ccc(C(=O)NC(=S)Nc2ccc(N3CCOCC3)c(Cl)c2)cc1[N+](=O)[O-]`: 14.5%. Take `Cc1ccc(C)c2[nH]c(=O)c(C(c3nnnn3Cc3ccccc3)N3CCc4ccccc4C3)cc12` (configuration not stated): the inhibition was 7.95%. `Cc1cc(C)c2c3c(sc2n1)C1(CCSCC1)C(C#N)=C(N)O3`: the inhibition was 9.27%. For `COc1cccc(OC)c1C(=O)Nn1c(C2CCC2)nc2ccccc2c1=O`, the inhibition was 1.68%. As for `CCO/C=C1/C(=O)N(c2ccc(OC)cc2)C(=O)c2ccccc21`, the inhibition is 4.8%. Take `CC1CCN(C(=O)C2CCN(S(=O)(=O)c3cc(Cl)ccc3Cl)CC2)CC1`: the inhibition was 0.81%.

Turning to `Cc1c(CCC(=O)O)c(=O)oc2cc3occ(C(C)(C)C)c3cc12`, the inhibition was 12.5%.

By inhibition is commonly meant the change of the read-out against control, counted positive when it falls.
